# Bioassay records from PubChem.
# D1 ag: agonists of human D1 dopamine receptor; P21728; HEK293 T-REx D1 cells, calcium flux, agonist mode; activation, % at 2 µM; actives 1% (n = 360,000); in the data active = activation above about 30%; also: 0% is about no effect
# Target sequence (P21728 whole entry, looked up): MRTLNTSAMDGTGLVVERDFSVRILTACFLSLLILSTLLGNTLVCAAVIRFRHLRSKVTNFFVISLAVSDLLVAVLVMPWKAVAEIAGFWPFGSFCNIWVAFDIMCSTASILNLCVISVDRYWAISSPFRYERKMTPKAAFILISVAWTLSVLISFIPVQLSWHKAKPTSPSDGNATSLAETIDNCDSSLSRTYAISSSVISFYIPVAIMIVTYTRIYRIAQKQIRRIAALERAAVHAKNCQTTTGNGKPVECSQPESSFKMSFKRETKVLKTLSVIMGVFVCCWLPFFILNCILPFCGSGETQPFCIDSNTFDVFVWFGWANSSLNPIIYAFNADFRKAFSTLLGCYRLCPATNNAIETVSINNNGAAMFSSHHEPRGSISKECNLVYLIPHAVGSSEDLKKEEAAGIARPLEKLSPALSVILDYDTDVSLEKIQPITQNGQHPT
#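 Agonism was scored from calcium flux recorded over 180 s (1 read/s) after pintool compound addition, following a 10-cycle baseline. Cells were inducible force-coupled HEK293 TREx D1, plated overnight at 30 C and loaded with no-wash calcium dye.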
# D1 antagonist: antagonists of human D1 dopamine receptor; actives 3.2% (n = 360,000); HEK293 TREx D1 cells, calcium flux, dopamine EC80; stronger effect = lower value; P21728; AID 504652; activity change, negative = inhibition, % at 10 µM; in the data active = activity change below about -30%; also: % is scaled to controls: 0 for no effect and ±100 for the full control effect
#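 Tetracycline-induced HEK293 T-REx cells with force-coupled D1 receptor were loaded with a no-wash calcium dye. Compound was added after a 10 s baseline and read kinetically for 180 s; EC80 dopamine was then added and calcium flux followed another 180 s.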
# D1 PAM: potentiators of human D1 dopamine receptor; P21728; HEK293 TREx D1 cells, calcium flux, dopamine EC20 potentiation; potentiation, % at 10 µM; actives 0.036% (n = 360,000); AID 504651; in the data active = potentiation above about 30%; also: 0% is about no effect
# D3 antag: D3 dopamine receptor (human) antagonism. P35462. max response, negative = inhibition, %. actives 2.5% (n = 360,000). D3R cells, DiscoveRx beta-arrestin luminescence, antagonist mode; stronger effect = lower value. AID 652054; in the data active = max response below about -50%; inconclusive = no clear call, values can overlap the other calls; also: % is scaled to controls: 0 for no effect and ±100 for the full control effect
#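 Cells plated overnight at 1500 cells/well, then exposed to library compounds with dopamine controls for 90 minutes at 37 degrees C. DiscoveRx reagent added for 30–60 minutes at room temperature; luminescence read, quantitative HTS format.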
# DRD3 agonist: activates the human D3 dopamine receptor. P35462. D3R DiscoveRx beta-arrestin cells, luminescence, 90 min. max activation, %. actives 0.58% (n = 410,000). AID 652048; in the data active = max activation above about 30%; also: 0% is about no effect
#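 Cells at 1500/well, incubated overnight, then treated with pinned compounds (dopamine as control) for 90 min at 37 degrees C. DiscoveRx reagent added for 30 - 60 minutes at room temperature; luminescence read.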
# Numbers without * were called inactive; ? = inconclusive; . = not tested or not shown. An excerpt weighted towards active compounds, which were near 6% of everything screened.
SMILES,D1 ag,D1 antagonist,D1 PAM,D3 antag,DRD3 agonist
Fc1ccc(Nc2nc3nonc3nc2Nc2cccc(C(F)(F)F)c2)cc1,23.8,-36.6*,-3.4,.,-15.8
COc1ccc(-c2c(C)sc(NC(=O)c3ccnn3C)c2C#N)cc1,13.6,-4.7,-2.6,98.1,54.5*
COc1ccc(S(=O)(=O)NC2CCc3ccccc32)cc1OC (configuration not stated),10.8,-37.2*,-5.2,5.8,0.9
Cc1ccc(S(=O)(=O)NCC(=O)N(CC(=O)NCc2ccco2)C2CCCC2)cc1,0.8,-38.4*,-5.7,5.3,-1.3
CN(CCOc1ccccc1Cl)Cc1ccccc1,-0.4,-0.6,-9.2,-75.9*,4.6
Cc1cccc(C)c1NC(=O)c1cc(S(=O)(=O)N2CCc3ccccc3C2)ccc1F,0.9,131.2,5.2,.,9.4
O=C1c2cccc3c(N4CCCCC4)ccc(c23)C(=O)N1c1cccc(O)c1,300.2*,1.5,10.0,11.1,3.8
Cc1sc2ncn(CC(=O)Nc3cccc(C(F)(F)F)c3)c(=O)c2c1S(=O)(=O)N1CCN(C)CC1,0.8,31.6,6.2,.,-4.0
COc1cccc(CNC(=O)CSc2nnc(C)c3c(C)n(-c4ccccc4)nc23)c1OC,1.6,-1.6,-0.3,.,-11.1
CCN(CC)CCN(Cc1cc2ccc(C)cc2[nH]c1=O)C(=S)Nc1ccccc1C(=O)OC,2.6,-23.0,-3.1,-83.6*,-19.2
Fc1ccc(-c2cc3nc4c(c(N5CCOCC5)n3n2)CCCC4)cc1,1.1,-5.1,-4.2,45.7,47.1*
CCCCCCCCCC(=O)NO,.,.,.,.,6.7
Cc1oc2c(c1C(=O)Nc1ccc(Cl)cc1F)C1=NCCN1C=N2,0.7,-7.0,2.8,.,-12.9
COc1cccc(N=c2oc3cc(O)ccc3cc2C(=O)NCC2CCCO2)c1 (configuration not stated),1.6,-3.5,0.2,14.3,31.0*
COc1ccc(NC(=O)CN(C)C(=O)CCCc2nc3ccccc3c(=O)[nH]2)cc1,2.5,11.9,-9.2,7.1,0.9
O=C(Nc1ccccc1Cl)C(Cl)C(=O)c1ccccc1 (configuration not stated),6.1,-5.2,-9.2,-25.1,-12.9
CC(Oc1ccc(F)cc1)C(=O)Nc1ccc(S(=O)(=O)NC2=NCCCCC2)cc1 (configuration not stated),32.6*,-6.0,-0.2,-28.8,-5.1
O=C(NCCCN1CCC(Cc2ccccc2)CC1)C1CCN(S(=O)(=O)N2CCC3(CC2)OCCO3)CC1,-2.2,-7.4,5.2,6.9,-4.5
Cc1cc(C)cc(C(O)c2ncc(-c3ccccc3C(F)(F)F)[nH]2)c1 (configuration not stated),.,.,.,-29.0,11.2
Cc1ccc2nc3c(c(N)c2c1)CCN3c1ccccc1,0.9,-0.2,-6.5,-77.5*,-5.9
Cc1ccc(OCC(=O)Nn2c(C)nc3ccccc3c2=O)c(C(C)C)c1,34.9*,-22.0,5.2,9.2,10.6
CC(=O)c1ccc2c3c(cccc13)C(=O)N(c1c(C)nn(C)c1C)C2=O,5.1,2.0,-2.2,37.3,-5.0
O=S(=O)(Cc1cc(Oc2ccccc2)nc(-c2ccccc2)n1)c1ccccc1,-0.3,-33.4*,-4.6,-1.0,-8.4
Cc1ccn2c(CNCCCn3cccn3)c(C(=O)N3CCCCCC3)nc2c1,2.9,0.0,-1.6,-58.1*,-14.8
COc1ccc(CNC(=O)COC(=O)CO/N=C(\C)c2ccc3c(c2)OCO3)cc1,-1.1,-33.1*,-6.0,-15.8,-9.9
SMILES,D1 ag,D1 antagonist,D1 PAM,D3 antag,DRD3 agonist
Cc1cccc(C)c1Nc1ncccc1C(=O)O,.,.,.,.,10.8
OCC[C@@H]1C[C@H](O)[C@@H](O)[C@@]2(Cc3ccccc3CCO2)O1,1.1,10.1,-0.8,0.0,-1.7
O=C(CN1C(=O)COc2ccc(S(=O)(=O)NC3CCCC3)cc21)Nc1ccc(Cl)cc1,10.4,6.9,-2.2,.,-8.7
CC1CCN(CC(=O)N2CCc3ccccc32)CC1,-0.1,3.6,2.2,-57.6*,0.4
Cc1ccc(C(=O)NCCc2nnc3c(C(F)(F)F)cc(Cl)cn23)o1,-0.2,-33.2*,-8.7,9.0,2.3
O=C(NCCCn1ccnc1)c1cccc(S(=O)(=O)Nc2ccc(Br)cc2)c1,51.2*,7.5,5.0,-20.7,-5.2
CCN(C(=O)Cn1nc2c3cc(F)ccc3n(Cc3cccc(C)c3)cc-2c1=O)c1cccc(C)c1,2.4,7.5,0.5,.,1.8
O=C(O)CCc1nc2ccccc2n(CCc2ccccc2)c1=O,1.0,-14.2,-0.7,30.0,2.0
COc1ccc(-c2nn(-c3ccccc3)cc2/C=N/NS(=O)(=O)c2ccccc2)cc1,2.4,3.7,-1.0,-12.0,2.7
COc1ccc(OCc2nc3ccccc3n2C(C)c2ccccc2)cc1 (configuration not stated),11.9,-17.5,0.7,.,-1.1
Clc1c(-c2nnc3n2CCC3)sc2ccccc12,2.8,0.9,-1.7,-16.9,-6.6
CCCCn1c(N)c(S(=O)(=O)c2ccc(C)cc2)c2nc3ccccc3nc21,3.1,-8.1,-4.2,10.8,31.6*
Cc1ccc(-n2c(C)nc3ccsc3c2=O)cc1,.,.,.,11.6,8.4
Cc1cc(C)n2ncc(C(=O)O)c2n1,-1.5,-46.0*,-3.5,3.6,0.7
CCOC(=O)C1Nc2ccccc2C2C(O)C(O)CC12 (configuration not stated),.,.,.,-52.0*,-34.3
COC(=O)[C@]12CCCCC=C1N(Cc1ccc(Cl)cc1Cl)C(=O)[C@H](CC(=O)NCCCCc1ccccc1)C2,.,.,.,-9.4,-1.3
COc1ccc(C)cc1NC(=O)CCN1CCN(C/C=C/c2ccccc2)CC1,3.2,-4.0,-1.0,-52.4*,-15.1
CC1(C(=O)Nc2ccc(Cl)c(Cl)c2)CCN1C(=O)Cc1ccc(-c2ccccc2)cc1 (configuration not stated),.,.,.,19.0,13.1
CCCc1ccc(S(=O)(=O)Nc2ccc(C)c(NS(C)(=O)=O)c2)cc1,13.3,-19.1,-7.1,-12.0,-7.3
CCc1cccc(-n2c(=O)c3cccnc3n2CC(=O)Nc2c(C)cc(C)cc2C)c1,2.8,4.6,2.0,.,6.1
CCOC(=O)c1cc(-c2ccccc2)sc1NC(=O)CC(C)C,2.3,-30.9*,-5.5,22.5,-1.9
COc1cccc(/C=C/C(=O)OCC(=O)Nc2ccc(Cl)c(S(=O)(=O)N(C)C)c2)c1OC,2.9,7.1,-6.2,-19.1,-8.9
COc1ccccc1/C=C/C=N/n1c(COc2ccccc2)n[nH]c1=S,5.3,-0.1,-5.2,-86.0*,-6.0
Cc1ccc(COC(=O)c2nn(-c3ccccc3)nc2N)cc1,3.9,13.7,-4.8,15.1,-2.5
Cc1ccc(NC2CC(=O)N(c3cccc([N+](=O)[O-])c3)C2=O)cc1 (configuration not stated),1.6,-9.4,-5.4,5.3,2.0
CC(=O)Nc1nc2n(n1)C(c1ccccc1)C=C(c1ccccc1)N2 (configuration not stated),8.7,-7.5,-13.4,4.5,-2.0
CO[C@H]1C=CO[C@@]2(C)Oc3c(C)c(O)c4c(O)c(c(C=NN5CCN(C)CC5)c(O)c4c3C2=O)NC(=O)C(C)=CC=C[C@H](C)[C@H](O)[C@@H](C)[C@@H](O)[C@@H](C)[C@H](OC(C)=O)[C@@H]1C,6.7,-12.7,0.7,-76.3*,-39.0
